# Results taken from PubChem BioAssay (NCATS).
# Inconclusive results are not listed. A call without a number means that no potency is given here. Activity calls are given as the source filed them. Calls come from the whole dose curve. Square brackets hold non-standard residues; d marks the D form. Peptide text beside a SMILES is read from it. * marks the point of attachment. Benzoyl(4-tBu) = CC(C)(C)c1ccc(C(=O)*)cc1; Lys(Et2) = CCN(CC)CCCC[C@H](N)C(=O)O
# Tests used:
# [1] = Cytotoxicity counterscreen for inhibitors of SARS-CoV-2 cell entry (AID 1645845); conditions: outcome: dose series up to 57.1 µM unless noted; note: nearly all actives have a fitted effect of over 50% in size
# Summary of the method: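 48 h compound treatment (after 1 h preincubation), HEK293-ACE2 cells, 37 C/5% CO2; ATP luminescence endpoint; normalized to cell wells and media blanks.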
# [2] = Primary qHTS to identify inhibitors of SARS-CoV-2 cell entry (AID 1645846); conditions: SARS-CoV-2 pseudovirus cell entry assay, luminescence; activity change, negative = inhibition: at 57.1 µM (top of the series) unless noted; note: nearly all actives have a fitted effect of over 45% in size
# Summary of the method: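 Entry measured by luciferase signal 48 h after adding SARS-CoV-2-S pseudotyped MLV particles to HEK293-ACE2 cells preincubated 1 h with compounds. Normalisation: bald particles and spike particles.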
# Potency is the fitted concentration of half-maximal effect.
smiles,measurement,setting,value
CC1Oc2cc(cnc2N)-c2c(nn(C)c2C#N)CN(C)C(=O)c2ccc(F)cc21 (stereo not given),Potency,[1],inactive
same,"activity change, negative = inhibition",[2],-19.3%
CCC(=O)NC[C@H](Cc1ccc(OCCc2nc(-c3ccccc3)oc2C)cc1)N/C(C)=C\C(=O)c1ccc(C(F)(F)F)cc1,Potency,[1],inactive
same,"activity change, negative = inhibition",[2],-18.7%
Cc1c[nH]c(/C=C2\C(=O)Nc3ccccc32)c1CCC(=O)O,Potency,[1],inactive
same,"activity change, negative = inhibition",[2],-20.8%
Cn1cc(-c2nc(N[C@@H]3CCCC[C@@H]3N)c(F)c3c2C(=O)NC3)cn1,outcome,[1],inactive [at 5.25 µM]
same,"activity change, negative = inhibition",[2],4.2% [at 5.25 µM]
CCOc1cc(/C=C2/C(=O)N(c3ccccc3)N=C2C)cc(Cl)c1OCC(=O)OC,Potency,[1],inactive
same,"activity change, negative = inhibition",[2],-12.7%
COc1ccc(-c2cc(C(O)C3CCCCN3)c3ccccc3n2)cc1 (stereo not given),Potency,[1],14.1 µM (active)
same,Potency,[2],12.6 µM (active)
CC(C)(O)c1coc(S(=O)(=O)NC(=O)Nc2c3c(cc4c2CCC4)CCC3)c1,Potency,[1],inactive
same,Potency,[2],inactive
COC[C@@H](c1ccc(C(F)(F)F)cc1)N1CCN(C2(C)CCN(C(=O)c3c(C)ncnc3C)CC2)C[C@@H]1C,Potency,[1],inactive
same,"activity change, negative = inhibition",[2],-12.7%
Nc1ncnc2c1ncn2[C@@H]1O[C@H](CO)C[C@H]1O,Potency,[1],inactive
same,"activity change, negative = inhibition",[2],-13%
COc1cc2c(cc1OC)CN(CCc1ccc(-n3nnc(-c4cc(OC)c(OC)cc4NC(=O)c4cc(=O)c5ccccc5o4)n3)cc1)CC2,"activity change, negative = cytotoxicity",[1],2.79% [at 0.702 µM] (inactive)
same,"activity change, negative = inhibition",[2],3.34% [at 0.702 µM]
O=C(/C=C\n1cnc(-c2cc(C(F)(F)F)cc(C(F)(F)F)c2)n1)NNc1cnccn1,Potency,[1],inactive
same,Potency,[2],2.82 µM (active)
CC(C)c1cc(CNc2nc(Nc3cc(C4CC4)[nH]n3)cc(N3CCN(C)CC3)n2)on1,Potency,[1],12.6 µM (active)
same,Potency,[2],2.51 µM (active)
COc1ncc(-c2ccc3c(Nc4cc(Oc5cc(F)cc(F)c5)cc(C(=O)O)c4)c(S(=O)(=O)NC4CC4)cnc3c2)c(OC)n1,Potency,[1],inactive
same,"activity change, negative = inhibition",[2],-25%
CC(=O)N1CCC(Nc2cc(C(=O)NC[C@H](O)CN3CCc4ccccc4C3)ncn2)CC1,Potency,[1],inactive
same,Potency,[2],inactive
CN(C)c1cccc(-c2c3c(=O)n(-c4ccccc4Cl)[nH]c3cc(=O)n2C)c1,Potency,[1],inactive
same,"activity change, negative = inhibition",[2],-19.6%
O=C(NCCCNc1nc(Nc2cccc(CN3CCOCC3)c2)ncc1C1CC1)C1CCC1,Potency,[1],inactive
same,Potency,[2],inactive
Cc1cc(OCc2nnc(SC3CCCC3)n2-c2cccnc2)ccc1-c1ccc(S(C)(=O)=O)cc1,Potency,[1],inactive
same,"activity change, negative = inhibition",[2],-22.4%
NC1CCCN(c2c(/C=C3\SC(=O)NC3=O)cccc2-c2ccccc2)C1 (stereo not given),Potency,[1],inactive
same,"activity change, negative = inhibition",[2],-5.59%
COc1cc2ncnc(Oc3cccc(NC(=O)Nc4cc(C(C)(C)C(F)(F)F)on4)c3)c2cc1OC,Potency,[1],inactive
same,"activity change, negative = inhibition",[2],-20.7%
CONC(=O)Nc1ccc(-c2sc3c(c2CN(C)C)c(=O)n(-c2ccc(OC)nn2)c(=O)n3Cc2c(F)cccc2F)cc1,Potency,[1],inactive
same,"activity change, negative = inhibition",[2],-24.2%
COc1cc2nc(-c3cc(F)ccc3O)nc(N[C@@H]3CNC[C@H]3C(C)(C)O)c2cc1OC,Potency,[1],3.98 µM (active)
same,Potency,[2],5.01 µM (active)
CC(C)NC(=O)C1CCC(n2c(NC(=O)c3ccc(F)cc3)nc3ccc(CN4CCC(C(C)(C)O)CC4)cc32)CC1 (stereo not given),Potency,[1],inactive
same,"activity change, negative = inhibition",[2],-10.3% [at 27.1 µM]
Cc1cc(C)cc(NC(=O)Cc2ccc(OC(C)(C)C(=O)O)cc2)c1,Potency,[1],inactive
same,Potency,[2],inactive
COC(=O)[C@H]1[C@@H](O)[C@@]2(O)c3c(OC)cc(O[C@@H]4O[C@@H]([C@@H](O)CO)CO[C@H]4OC)cc3O[C@@]2(c2ccc(OC)cc2)[C@@H]1c1ccccc1,Potency,[1],inactive
same,Potency,[2],inactive
C[C@@H](Oc1cc(C(=O)Nc2ccc(C(=O)N3CCN(C)CC3)cc2)nnc1N)c1c(Cl)ccc(F)c1Cl,Potency,[1],28.2 µM (active)
same,Potency,[2],12.6 µM (active)
O=S(=O)(NCCNC/C=C/c1ccc(Br)cc1)c1cccc2cnccc12,Potency,[1],inactive
same,"activity change, negative = inhibition",[2],-22.5%
CO[C@H]1/C=C/O[C@@]2(C)Oc3c(C)c(O)c4c(O)c(c(/C=N/N5CCN(C)CC5)c(O)c4c3C2=O)NC(=O)/C(C)=C\C=C\[C@H](C)[C@H](O)[C@@H](C)[C@@H](O)[C@@H](C)[C@H](OC(C)=O)[C@@H]1C,Potency,[1],inactive
same,"activity change, negative = inhibition",[2],-0.679%
CC(C)(O)C1CCC(Nc2ccc3ncc(-c4cccc(C(F)(F)F)c4)n3n2)CC1 (stereo not given),Potency,[1],inactive
same,"activity change, negative = inhibition",[2],-18.1%
O=C(Nc1ccccc1)Nc1ccc(-c2ccc(C(=O)[C@@H]3CCC[C@H]3C(=O)O)cc2)cc1,Potency,[1],inactive
same,"activity change, negative = inhibition",[2],-45.3%
CN(C)CCNC(=O)COc1c2cccc1Cc1cccc(c1OCC(=O)NCCN(C)C)Cc1cccc(c1OCC(=O)NCCN(C)C)Cc1cccc(c1OCC(=O)NCCN(C)C)C2,"activity change, negative = cytotoxicity",[1],-11.8% [at 11.3 µM] (inactive)
same,outcome,[2],inactive [at 11.3 µM]
Cc1c(F)cc(C(=O)NC2CC2)cc1-c1c(F)cn2c(C(C)(C)C)nnc2c1F,Potency,[1],inactive
same,"activity change, negative = inhibition",[2],3.6%
NS(=O)(=O)NCCNc1nonc1C(=Nc1ccc(F)c(Br)c1)NO,Potency,[1],inactive
same,"activity change, negative = inhibition",[2],-14.4%
C=CCN(/C=C1\C(=O)O[C@@H](COC)[C@]2(C)C1=C(O)C(=O)C1=C2[C@@H](OC(C)=O)C[C@]2(C)C(=O)CC[C@H]12)CC=C,Potency,[1],inactive
same,Potency,[2],inactive
C[C@@H]1[C@H](O)[C@@H](C)/C=C/C=C/C=C/C=C/C=C/C=C/C=C/[C@H](O[C@@H]2O[C@H](C)[C@@H](O)[C@H](N)[C@@H]2O)C[C@@H]2O[C@](O)(C[C@@H](O)C[C@@H](O)[C@H](O)CC[C@@H](O)C[C@@H](O)CC(=O)O[C@H]1C)C[C@H](O)[C@H]2C(=O)O,Potency,[1],inactive
same,Potency,[2],inactive
C[C@H](Nc1ncnc2nc[nH]c12)c1cc2ccc(F)cc2nc1-c1ccccn1,Potency,[1],inactive
same,"activity change, negative = inhibition",[2],-9.43%
CCN(CC)CCCC[C@H](NC(=O)[C@H](CC(C)C)NC(=O)[C@H](C)NC(=O)[C@H](Cc1ccccc1)NC(=O)c1ccc(C(C)(C)C)cc1)C(=O)N[C@@H](CO)C(=O)OC ({Benzoyl(4-tBu)}-FAL[Lys(Et2)]S-OMe),Potency,[1],inactive
same,Potency,[2],inactive
CC(=O)N1CCN(c2ccc(NC(=O)Cc3cnc(-c4ccnc(F)c4)c(C)c3)nc2)CC1,Potency,[1],inactive
same,"activity change, negative = inhibition",[2],0.388%
COc1ccc(-n2cnc3cc(C(=O)N4CCCCC4)ccc32)cc1,Potency,[1],inactive
same,"activity change, negative = inhibition",[2],0.509%
O=c1c(-c2ccc(O)cc2)coc2c([C@@H]3O[C@H](CO)[C@@H](O)[C@H](O)[C@H]3O)c(O)ccc12,Potency,[1],inactive
same,"activity change, negative = inhibition",[2],-22.1%
Nc1ncnc2c1c(COc1cccc(Cl)c1)nn2C1CCOCC1,Potency,[1],inactive
same,Potency,[2],inactive
COc1c(C)cc(NC(=O)c2nn(Cc3ccc(F)cc3)c3c2CN(C(=O)c2ccc[nH]2)C[C@]3(C)C(N)=O)cc1C,Potency,[1],inactive
same,Potency,[2],inactive
N[C@@H](CCC(=O)O)C(=O)N[C@@H](Cc1c[nH]c2ccccc12)C(=O)O (H-Glu-Trp-OH),Potency,[1],inactive
same,Potency,[2],inactive
Nc1nccc(-c2c(-c3ccc(F)cc3)ncn2C2CCCCC2)n1,Potency,[1],inactive
same,Potency,[2],inactive
O=C(Nc1cc(Oc2cc(F)c(NC(=O)C3(C(=O)Nc4ccc(F)cc4)CC3)cc2F)ccn1)C1CC1,Potency,[1],inactive
same,"activity change, negative = inhibition",[2],-38.1%
CC(C)(O)[C@H]1CC[C@@](C)([C@H]2[C@@H](O)C[C@@]3(C)[C@@H]4C[C@H](O[C@@H]5O[C@H](CO)[C@@H](O)[C@H](O)[C@H]5O)[C@H]5C(C)(C)[C@@H](O[C@@H]6OC[C@@H](O)[C@H](O)[C@H]6O)CC[C@@]56C[C@@]46CC[C@]23C)O1,Potency,[1],inactive
same,Potency,[2],inactive
Cc1cnc(NC(=O)c2cc(Oc3cnc(C(=O)N(C)C)nc3)c3cc(C)oc3c2)cn1,Potency,[1],inactive
same,"activity change, negative = inhibition",[2],-4.66%
COc1ccc(-c2c(C)nn3c(NCCN4CCOCC4)cc(C)nc23)cc1OC,Potency,[1],inactive
same,"activity change, negative = inhibition",[2],3.31%
CNC(=O)c1c(C)oc2cc(Oc3ncnc4cc(OC)c(OC)cc34)ccc12,Potency,[1],inactive
same,Potency,[2],inactive
CC1CCC(n2c3cnccc3c3cnc(Nc4ccc5c(n4)CCN(C(=O)CO)C5)nc32)CC1 (stereo not given),"activity change, negative = cytotoxicity",[1],4.82% [at 11.3 µM] (inactive)
same,outcome,[2],inactive [at 11.3 µM]
CC(=O)N[C@H]1CSSC[C@@H](C(N)=O)NC(=O)[C@H](C(C)C)NC(=O)[C@H](C)NC(=O)[C@H](Cc2cnc[nH]2)NC1=O,Potency,[1],inactive
same,Potency,[2],inactive
CS(=O)(=O)c1ccc(-c2nnc(/C=C/c3nnc(-c4ccc(C#N)cc4)o3)n2-c2ccccc2Cl)nc1,Potency,[1],inactive
same,"activity change, negative = inhibition",[2],-12.6%
C[C@H](NC(=O)/C(C#N)=C/c1cccc(Br)n1)c1ccccc1,Potency,[1],28.2 µM (active)
same,Potency,[2],35.5 µM (active)
Cc1cc(-c2nc3cc(F)ccc3s2)ccc1NC(=O)[C@@H](N)CCCCN,Potency,[1],22.4 µM (active)
same,Potency,[2],28.2 µM (active)
COc1cc(OC)c2c(=O)[nH]c(-c3cc(C)c(OCCO)c(C)c3)nc2c1,Potency,[1],inactive
same,Potency,[2],inactive
CC(C)(C)C(=O)CN1C(=O)[C@H](NC(=O)Nc2cccc(C(=O)O)c2)CN(C2CCCCC2)c2ccccc21,Potency,[1],inactive
same,"activity change, negative = inhibition",[2],-4.52%
O=C(O)CNC(=O)c1nc(Cl)c2ccccc2c1O,Potency,[1],inactive
same,"activity change, negative = inhibition",[2],-5.6%
Cc1c(-c2c(-c3ccc(F)o3)sc3ncnc(O[C@@H](Cc4ccccc4OCc4ccnn4CC(F)(F)F)C(=O)O)c23)ccc(OCCN2CCN(C)CC2)c1Cl,Potency,[1],inactive
same,"activity change, negative = inhibition",[2],-7.93%
N[C@@H]1CN(c2c(F)cc3c(=O)c(C(=O)O)cn([C@@H]4C[C@@H]4F)c3c2Cl)CC12CC2,Potency,[1],inactive
same,"activity change, negative = inhibition",[2],-5.2%
O=c1oc2c(C3OCCCO3)c(O)ccc2c2c1CNCC2,Potency,[1],inactive
same,"activity change, negative = inhibition",[2],1.62%
Nc1nc(F)nc2c1ncn2[C@@H]1O[C@H](COP(=O)(O)O)[C@@H](O)[C@@H]1O,Potency,[1],inactive
same,"activity change, negative = inhibition",[2],0.103%
